In the library only some 8.7% were active in any assay of this set; here they are far more common.
DAT uptake mod: modulates human dopamine transporter uptake under cocaine; 110,000 tested, 1.3% active; LLC-PK1 hDAT cells, [14C]-dopamine uptake with cocaine IC80; actives deviate in either direction; AID 449768; B-score at 10 µM;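 active = Z score or B-score, a plate-position-corrected score, falls beyond the plate's 99.7% confidence bounds, in either direction; inactive = both scores lie inside the 99.7% bounds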;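 note: scored against the spread of the other compound wells on the same plate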
Target sequence (Q01959 whole entry, looked up): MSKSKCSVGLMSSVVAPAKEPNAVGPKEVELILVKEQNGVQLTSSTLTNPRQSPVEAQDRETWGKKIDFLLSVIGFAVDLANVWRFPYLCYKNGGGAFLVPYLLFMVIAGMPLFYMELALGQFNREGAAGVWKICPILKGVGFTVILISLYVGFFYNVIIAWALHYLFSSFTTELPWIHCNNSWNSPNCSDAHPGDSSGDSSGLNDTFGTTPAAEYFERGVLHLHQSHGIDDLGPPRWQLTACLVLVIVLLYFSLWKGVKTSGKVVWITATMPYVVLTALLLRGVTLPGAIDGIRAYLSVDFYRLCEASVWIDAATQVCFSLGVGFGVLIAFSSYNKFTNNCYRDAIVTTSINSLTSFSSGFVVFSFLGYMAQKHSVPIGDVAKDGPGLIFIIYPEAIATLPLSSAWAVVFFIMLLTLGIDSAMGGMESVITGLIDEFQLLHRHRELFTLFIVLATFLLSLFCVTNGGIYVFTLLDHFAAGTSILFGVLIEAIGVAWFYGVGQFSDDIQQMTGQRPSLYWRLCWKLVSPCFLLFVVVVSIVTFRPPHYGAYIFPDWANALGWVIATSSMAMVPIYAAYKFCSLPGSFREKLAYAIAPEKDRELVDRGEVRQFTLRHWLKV
Cav32 inh: blocks human Cav3.2 T-type calcium channel. O95180. Cav3.2-expressing cells, Fluo-4 calcium fluorescence FDSS; active compounds read low. B-score at 10 µM. 100,000 tested, 4% active;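 active = single-dose well whose peak fluorescence ratio is a statistical outlier from its plate by either plate-standardised score or position-corrected B-score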
Smad3 FoxH1 inh: inhibitors of human Smad3 transcription factor binding; P84022; TR-FRET Smad3/Dy647-FoxH1 peptide binding, europium anti-His; inhibition, % at 25 µM; 88,000 tested, 0.29% active; AID 630;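 active = compounds that reduce the energy-transfer binding signal between the protein and its labelled peptide by more than half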;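 note: 0% = Smad3 plus labelled peptide maximal FRET and 100% = peptide-only background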
TNAP act DEA: activators of human TNAP at intermediate phosphate acceptor; purified TNAP, CDP-star luminescence, 100 mM DEA, 30 min; active compounds read high; scale: 0 levamisole-inhibited, 1 vehicle-only enzyme; P05186; 64,000 tested, under 10 active; activation factor at 20 µM; AID 813;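 active = activation factor of at least 2 at 20 µM, relative to controls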
PostGolgi yeast: growth inhibition of a yeast mutant, post-Golgi transport screen; post-Golgi transport phenotypic cell assay; inhibition, % at 10 µM; 98,000 tested, 0.9% active; AID 739;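 note: yeast cells grown in 1536-well plates; yeast grown about 18 h at 30C before absorbance read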
PostGolgi ctrl: yeast control strain growth, post-Golgi counter-screen | 98,000 tested, 5% active | AID 738 | efflux-deficient yeast background strain, growth absorbance A615, 16 h | inhibition, % at 10 µM
* marks the source's active call; other numbers are inactive results; / = not tested or not shown. Cut-off read from the data, not from the text of the source, unless noted: active = inhibition above about 30%; inactive = the rest.

SMILES	DAT uptake mod	Cav32 inh	Smad3 FoxH1 inh	TNAP act DEA	PostGolgi yeast	PostGolgi ctrl
COC(=O)c1ccccc1NC(=O)c1cccc(COc2ccccc2Cl)c1	0.46	-4.2	/	/	2	0
COc1ccc(S(=O)(=O)Cc2ccc(C(=O)N3CCN(c4ccccc4F)CC3)o2)cc1	1.2	-0.54	-1	1	-5	32*
CC1(C)Cc2c(sc3nc(SCC(=O)NCc4ccco4)n(-c4ccccc4)c(=O)c23)CS1	2.8*	-2.6	-13	0.9	-2	1
CCOc1ccc(N2C(=O)CS/C2=N/NC(=O)COc2ccc3ccccc3c2)cc1	2.4*	-3.5*	/	/	5	20
Cc1ccc(SC(C)C(=O)Nc2ncn[nH]2)cc1 (stereo not given)	-0.66	-0.027	3	1.5	42*	-4
COc1cccc(Nc2ncccc2C(=O)NCc2ccccc2)c1	2.9	-1.5	-8	0.8	-1	24
CCc1cc(C(=O)NNC(=S)NCC2CCCO2)cs1 (stereo not given)	-0.025	0.42	/	/	-12	30*
Cc1ccccc1S(=O)(=O)Cc1ccc(C(=O)N2CCN(c3cccc(C)c3C)CC2)o1	1.1	-2.1	/	0.9	0	38*
Cc1cc2ncn(-c3ncnc4sc(C)c(C)c34)c2cc1C	0.45	/	0	0.8	-5	26
O=C(CN1CCN(c2ccccc2)CC1)Nc1ccc(Oc2ccccc2)cc1	0.0028	-1.7	-6	/	4	42*
CCOc1ccc(C2CC(c3cccc(OC)c3OC)n3nnnc3N2)cc1Cl (stereo not given)	-4.3*	-4.1*	6	1	-1	-1
CCOC(=O)Cn1c(=NC(=O)CSC(C)=O)sc2ccccc21	-0.96	-9.4*	4	0.9	1	5
O=c1c(-c2nnc(SCc3ccc(Cl)c(Cl)c3)o2)cccn1Cc1ccccc1	2	-0.15	/	/	8	54*
Cc1ccc(NC(=O)c2c(Cl)n(C)c3ccccc23)cc1	/	/	/	/	-7	16
CCOC(=O)C(NC(=O)CC)(Nc1ccc(S(=O)(=O)Nc2ncccn2)cc1)C(F)(F)F (stereo not given)	-0.2	0.78	-4	1	-6	5
O=C(CCl)N(c1ccc(Cl)cc1)c1c[nH]c2ccccc12	0.52	-3.2	16	/	26	44*
O=C(c1ccco1)N1CCN(c2ncnc3scc(-c4ccccc4)c23)CC1	-0.071	-0.42	-12	/	13	10
Cc1ccc2nc(C)cc(OCC(=O)O)c2c1	0.0088	/	5	0.9	44*	3
O=C(Nc1nnc(-c2cccs2)o1)c1ccco1	-0.94	-0.24	1	1	2	7
O=C(NCC1CCCCC1)C1CCN(C(=O)NC2CCCCC2)CC1	-0.31	0.03	4	1.1	19	-6
CCN(CC)C(=O)CSc1nc(N)c2c3c(sc2n1)CC(C)CC3 (stereo not given)	2.1*	0.5	3	/	-3	25
O=C(Nc1ccccn1)c1ccc(COc2ccccc2Cl)o1	1.4	-1.1	3	/	/	/
Cc1ccc2occ(/C=C/C(=O)c3ccccc3O)c(=O)c2c1	0.18	/	/	/	5	13
Cc1ccc(NC(=O)C2(c3ccccc3)CC2(Cl)Cl)cc1C (stereo not given)	/	/	/	/	2	20
CCn1c(COc2ccccc2C)nc2ccccc21	-0.33	-3	0	/	/	/
Cc1ccc(Sc2oc(/C=N/n3cnnc3)cc2Br)cc1	-0.59	1.3	1	0.9	1	44*
COc1ccc(Cn2c(/C=C/c3ccccc3)nc3ccccc32)cc1	-0.092	-2.9	/	/	16	43*
CC(C)COc1ccc(C(=O)NCc2ccco2)cc1	-7.8*	-0.21	12	0.9	-3	5
C=CCn1c(CSc2nc3ccccc3s2)nnc1SCC(=O)NCc1ccccc1	0.3	-4.3*	9	/	-3	15
Cc1ccc(S(=O)(=O)N2CN(Cc3ccco3)c3nc4ccccc4nc32)cc1	0.78	-1.4	-22	/	-2	20

Screens (PubChem)
